In ChEMBL document CHEMBL1157539, “Thousands of chemical starting points for antimalarial lead identification” (Nature, 2010):

Assays:
Type in all cases: functional
Plasmodium falciparum [1] = experiment: GSK_TCMDC: Inhibition of Plasmodium falciparum 3D7 in whole red blood cells, using parasite LDH activity as an index of growth. Test compounds present at 2uM
Plasmodium falciparum [2] = experiment: GSK_TCMDC: Inhibition of Plasmodium falciparum Dd2 in whole red blood cells, using parasite LDH activity as an index of growth. Test compounds present at 2uM
HepG2 = experiment: GSK_TCMDC: Percent inhibition of human HepG2 cell line. Test compounds present at 10uM.

Row | SMILES | Inhibition (Plasmodium falciparum [1]) [%] | Inhibition (Plasmodium falciparum [2]) [%] | Inhibition (HepG2) [%]
1 | CC(C)(C)c1cc(C(=O)Nc2cccnc2)cc(C(=O)Nc2cccnc2)c1 | 95 | 35 | 0
2 | CCN(CC)C(=O)C(=O)c1c[nH]c2ccc(Cl)cc12 | 96 | 96 | 1
3 | CC1=C(C(=O)Nc2cc3cn[nH]c3cc2F)C(c2cccc(NS(C)(=O)=O)c2)CC(=O)N1 (centres undefined) | 96 | 97 | 0
4 | CC(C)(C(=O)Nc1ccc(C2CCC(NCC3CC3)CC2)c(Cl)c1)c1ccc(C(F)(F)F)cc1 (centres undefined) | 97 | 18 | 64
5 | Fc1cccc(C=NN=c2cc[nH]c3ccccc23)c1 | 100 | 72 | 3
6 | Cc1cc(N[C@@H](CC(C)C)C(=O)NCc2cccs2)nc(NCCc2cccs2)n1.O=C(O)C(F)(F)F | 92 | 13 | 0
7 | COc1cc(CC2c3cc(O)c(Cl)cc3CCN2C)c(OC)cc1C.Cl (centres undefined) | 99 | 88 | 10
8 | O=C(Nc1ccccc1)N(Cc1cccc(-c2cccc(CNCCc3ccccc3)c2)c1)C1CCN(Cc2ccccc2)CC1.O=C(O)C(F)(F)F | 100 | 87 | 100
9 | CCN1CCN(CC(O)CNC(=O)Nc2ccc(Cl)cc2)CC1.O=C(O)C(F)(F)F (centres undefined) | 100 | 99 | 29
10 | Cc1ccc(Nc2cc(C)nn2-c2nc(C)cc(O)n2)cc1 | 97 | 95 | 54
11 | CC(C)C[C@H](NC(=O)c1cc2ccccc2s1)C(=O)N[C@H]1CCN(Cc2ccc(I)c(OCCN3CCCC3)c2)C1.O=C(O)C(F)(F)F | 92 | 88 | 3
12 | COc1ccc2nccc([C@@H](O)CN3CCC(NCc4cc5cccc(O)c5[nH]4)CC3)c2c1.O=C(O)C(=O)O | 100 | 35 | 0
13 | CCOC(=O)c1ccc(NC(=O)NNC(=O)c2ccc(CCN3CCC(c4nc(COCC(F)(F)F)c(-c5ccc(F)cc5)o4)CC3)cc2)cc1 | 100 | 67 | 10
14 | Cc1ccc(NC(=O)c2ccc(Cl)cc2)cc1-c1ccc(C(=O)Nc2ccncc2)cc1 | 98 | 5 | 36
15 | COc1cc(C(=O)Nc2ccc3nc(N4CCN(C)CC4)cc(C)c3c2)cc(OC)c1OC | 100 | 79 | 18
16 | Cc1[nH]c(C)c(-c2ccc(-c3ccccc3)nc2)c(=O)c1Br | 96 | 95 | 0
17 | O=C(O)C(F)(F)F.OC1CCCN(Cc2ccc(-c3ccc(-c4nc5ccccc5[nH]4)cc3)cc2)C1 (centres undefined) | 100 | 77 | 46
18 | CN(C)c1ccc(-c2csc(C(=O)NC3CCCCN(CCC(C)(C)C)C3)c2)cc1.O=C(O)C(F)(F)F (centres undefined) | 91 | 68 | 10
19 | Cc1cc(NC(=O)CCCN2CCN(c3cccc(Cl)c3Cl)CC2)ccc1N1CCN(C(C)C)CC1.Cl | 100 | 53 | 86
20 | Fc1cccc(CNc2ncc(-c3ccsc3)c(-c3nccs3)n2)c1 | 91 | 85 | 15
21 | Br.CCOC(=O)c1cc(Cl)cc(Cl)c1OCCCON1C(=N)N=C(N)NC1(C)C | 93 | 97 | 70
22 | CCCCCCCCCN(CCC)C(=O)[C@@H]1OC(C(=O)OC(c2ccccc2)c2ccccc2)=C[C@H](NC(=O)OC(C)(C)C)[C@H]1NC(C)=O | 91 | 49 | 0
23 | COc1cc(N)c(Cl)cc1C(=O)NC1CCC(NCC2CCCCC2)CC1.Cl (centres undefined) | 90 | 85 | 18
24 | CCc1cc2c(Sc3nnc(N)s3)ncnc2s1 | 99 | 65 | 0
25 | CC(C)CCCC(C)(C)NC[C@@H](O)[C@H](Cc1ccccc1)NC(=O)c1cc(NC(C)C)cc(N2CCCCS2(=O)=O)c1.O=CO | 98 | 98 | 2
26 | CCC(Nc1noc(-c2c(-c3ccccc3)noc2C)n1)c1ccccc1 (centres undefined) | 99 | 85 | 4
27 | Cc1cc(CNC(c2ccccc2)C2CCC2)cc(C)c1O (centres undefined) | 94 | 48 | 78
28 | CCOc1ccc2c(c1)OC(c1ccccc1)(C(F)(F)F)NC2=O (centres undefined) | 100 | 98 | 0
